The panel holds about 83,000 compounds, 20% with a hit somewhere; the sample as a whole holds those more often.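 Step 1: grow cells in 96-well plates. Step 2: add test compound at a single concentration. Step 3: incubate 48 h. Step 4: record percent growth.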 Unmarked numbers belong to inactive results. Calls of active or inactive are those of the source. How the source made its calls: active means growth percent below 10; inactive means the rest.

The record followed here is PubChem BioAssay (NCI).

Some test systems named below: SR leukemia; RPMI-8226 leukemia; OVCAR-8 ovarian; OVCAR-5 ovarian; OVCAR-4 ovarian; SK-OV-3 ovarian; IGROV1 ovarian; OVCAR-3 ovarian; HS 578T breast; NCI/ADR-RES ovarian; T-47D breast; BT-549 breast; MDA-MB-435 melanoma; SW-620 colon; MCF7 breast; HCC-2998 colon; KM12 colon; HCT-116 colon.
What all share (assay): NCI-60 one-dose screen, 48 h (100 = growth as untreated, 0 = no growth, -100 = all killed)
Conditions in all cases: 10 µM unless noted

`Nc1ccc(Br)cc1C(F)(F)F`: the growth is 112% with SR leukemia; 115% with RPMI-8226 leukemia; 100% in the assay with OVCAR-8 ovarian; 94.9% in the assay on OVCAR-5 ovarian; 124% in the assay on OVCAR-4 ovarian; 103% in the assay on SK-OV-3 ovarian. The growth with IGROV1 ovarian is 114%; in the assay with OVCAR-3 ovarian it was 120%; with HS 578T breast, 113%; in the assay with NCI/ADR-RES ovarian, 106%; in the assay on T-47D breast, 96.7%; with BT-549 breast, 107%. Besides, the growth with MDA-MB-435 melanoma is 117%; in the assay on SW-620 colon, 111%; in the assay with MCF7 breast it was 106%; in the assay with HCC-2998 colon, 114%; with KM12 colon, 112%.

In the case of `Cc1cc(C)c2c(c1)N(C)c1ncnc(-n3c(C)nc4cc(C)ccc43)c1CC2C` (stereo unspecified), the growth in the assay on SR leukemia was 11.3%; in the assay on RPMI-8226 leukemia, 35%; in the assay with OVCAR-8 ovarian, 71.6%; with OVCAR-5 ovarian, 91.2%; in the assay on OVCAR-4 ovarian, 58.1%; with SK-OV-3 ovarian, 31.5%. Also, the growth in the assay on IGROV1 ovarian is 47.5%; in the assay on OVCAR-3 ovarian, 21.5%; in the assay on HS 578T breast, 40.9%; in the assay with NCI/ADR-RES ovarian, 7.15% (active); in the assay on T-47D breast, 48.9%; in the assay on BT-549 breast, 59.2%. Further, the growth in the assay with MDA-MB-435 melanoma was 2.51% (active); in the assay on SW-620 colon it was 19.6%; in the assay on MCF7 breast, 18.7%; in the assay with HCC-2998 colon it was 76.1%; with KM12 colon it was 38.7%.

For the compound `CCOC(=O)c1nnn(Cc2cc(=O)oc3ccc(O)cc23)c1C`, the growth in the assay with SR leukemia was 92.8%; in the assay on RPMI-8226 leukemia, 96.7%; in the assay on OVCAR-8 ovarian it was 107%; in the assay on OVCAR-5 ovarian, 101%; in the assay with OVCAR-4 ovarian, 109%; with SK-OV-3 ovarian, 105%. The growth in the assay on IGROV1 ovarian was 106%; in the assay on OVCAR-3 ovarian it was 107%; in the assay on HS 578T breast, 93.5%; in the assay on NCI/ADR-RES ovarian, 108%; in the assay with T-47D breast, 98%; in the assay with BT-549 breast, 110%. For the same compound, the growth is 104% in the assay with MDA-MB-435 melanoma; 98.2% in the assay with SW-620 colon; 92.4% in the assay with MCF7 breast; 96% in the assay on HCT-116 colon; 102% in the assay with KM12 colon.

Consider `O=C(/C=C/C12c3ccccc3C(c3ccccc31)C1C(=O)NC(=O)C12)c1ccco1` (stereo unspecified), for which the growth with SR leukemia is 13%; in the assay with RPMI-8226 leukemia, -7.21% (active); in the assay on OVCAR-8 ovarian, 5.8% (active); in the assay with OVCAR-5 ovarian, 44.3%; in the assay with OVCAR-4 ovarian it was 53.4%; in the assay with SK-OV-3 ovarian, 42.7%. Besides, the growth in the assay with IGROV1 ovarian is 26.5%; in the assay with OVCAR-3 ovarian, 11.7%; in the assay with HS 578T breast, 31.4%; in the assay on NCI/ADR-RES ovarian it was 42.3%; with T-47D breast it was 18.6%; in the assay on BT-549 breast, 19.3%. In addition, the growth is 0.633% (active) in the assay on MDA-MB-435 melanoma; 12.8% with MCF7 breast; 7.57% (active) with HCT-116 colon; 103% in the assay on HCC-2998 colon; 12.9% in the assay on KM12 colon.

In the case of `N#Cc1c(-c2ccccc2)nc2c(c(-c3ccc(Cl)cc3)nn2-c2ccccc2)c1-c1ccc([N+](=O)[O-])cc1`, the growth with SR leukemia is 63.4%; with RPMI-8226 leukemia, 101%; in the assay with OVCAR-8 ovarian, 98.5%; in the assay on OVCAR-5 ovarian, 99.9%; with OVCAR-4 ovarian, 109%; with SK-OV-3 ovarian, 102%. For the same compound, the growth with IGROV1 ovarian was 103%; in the assay with OVCAR-3 ovarian, 126%; with HS 578T breast, 104%; in the assay on NCI/ADR-RES ovarian, 101%; with T-47D breast, 90.2%; in the assay with BT-549 breast, 111%. In addition, the growth in the assay on MDA-MB-435 melanoma was 103%; in the assay on SW-620 colon it was 96.1%; in the assay with MCF7 breast it was 91.7%; with HCC-2998 colon it was 120%; in the assay with KM12 colon, 102%.

`Cc1sc2nc(NCCN)[nH]c(=O)c2c1C`: the growth is 89.6% in the assay with SR leukemia; 110% in the assay with RPMI-8226 leukemia; 101% with OVCAR-8 ovarian; 89.5% with OVCAR-5 ovarian; 85.1% with OVCAR-4 ovarian; 111% with SK-OV-3 ovarian. For the same compound, the growth in the assay with IGROV1 ovarian was 100%; in the assay on OVCAR-3 ovarian it was 96.7%; in the assay on HS 578T breast, 88.7%; in the assay with NCI/ADR-RES ovarian, 94.8%; in the assay with T-47D breast, 95%; in the assay with BT-549 breast it was 94.3%. Moreover, the growth in the assay on MDA-MB-435 melanoma was 84.9%; in the assay on MCF7 breast, 89.6%; with HCT-116 colon, 97.8%; with HCC-2998 colon, 101%; in the assay with KM12 colon, 84.3%.

On to `CCCN(CCSSCCNc1nc(N(C)O)nc(N(C)O)n1)c1nc(N(C)O)nc(N(C)O)n1`, for which the growth was 129% in the assay on SR leukemia; 42.6% in the assay with RPMI-8226 leukemia; 70.9% in the assay with OVCAR-8 ovarian; 58% in the assay on OVCAR-5 ovarian; 55% in the assay with OVCAR-4 ovarian; 57.1% in the assay on SK-OV-3 ovarian. In addition, the growth in the assay on IGROV1 ovarian was 83%; with OVCAR-3 ovarian, 51.6%; in the assay with HS 578T breast it was 131%; with NCI/ADR-RES ovarian, 85.1%; in the assay on T-47D breast it was 61.9%; with BT-549 breast, 7.99% (active). For the same compound, the growth with MDA-MB-435 melanoma is 95.1%; in the assay with SW-620 colon, 75.1%; with MCF7 breast it was 83.2%; with HCC-2998 colon it was 59.8%; with KM12 colon, 48.2%.

For `COc1cc(/C=C/C(=O)c2cc(OC)c(OC)c(OC)c2)ccc1Oc1nc2c(c(=O)n(C)c(=O)n2C)n1C`, the growth was 8.62% (active) with SR leukemia; 6.12% (active) with RPMI-8226 leukemia; 10.7% in the assay with OVCAR-8 ovarian; 5.82% (active) in the assay with OVCAR-5 ovarian; 19.1% in the assay on OVCAR-4 ovarian; 30.3% in the assay with SK-OV-3 ovarian. In addition, the growth is -8.8% (active) with IGROV1 ovarian; -48.4% (active) in the assay with OVCAR-3 ovarian; 26.7% with HS 578T breast; 0.709% (active) with NCI/ADR-RES ovarian; -57.7% (active) in the assay on BT-549 breast; -44% (active) in the assay on MDA-MB-435 melanoma. Further, the growth in the assay with SW-620 colon is -40% (active); in the assay on MCF7 breast, 0.476% (active); with HCT-116 colon it was -80.6% (active); with HCC-2998 colon it was -85.9% (active); with KM12 colon, -62.1% (active).
